Test results: ChEMBL document CHEMBL3988442, “University of Dundee, Small-Polar-MMV Screening Library” (2021)

molecular target: AMP-activated protein kinase, AMPK (Homo sapiens) (UniProt P54646+O43741+P54619+Q9UGJ0+Q9Y478+Q13131+Q9UGI9); assay: AMP-dependent Kinase enzyme assay. An in vitro enzyme assay that detects ADP turnover that is directly proportional to AMPK activity. This uses naive AMPK that is activated during the assay with MK-8722; type: functional; set-up: scale not given: direction of the effect not stated beside the values; details: 30 µM

Compound	Percent Effect
CNC(=O)c1ccnc(CC2COc3c(cccc3OC)C2)c1 (centres undefined)	7.88%
Cc1sc(Oc2ccccc2Cl)nc1C(=O)O	10.7%
CC(C)(NCCOc1ccc(CC#N)cc1)c1nccs1	-2.44%
Cc1nnc(-c2cccc(C#N)c2)n1C1CCN(C2CC2)C1=O (centres undefined)	-1.74%
Cc1n[nH]c(C)c1CCc1n[nH]c(=O)n1Cc1cccs1	-7.17%
CCCOc1ccc(Cl)cc1CNc1ncnc2oc(C)nc12	0.0102%
O=C(CN1CC(c2nc(-c3ccco3)no2)C1)NCc1ccc(F)cc1	1.74%
CN(CCc1ccncc1)CCc1nccs1	1.48%
Cc1cc(C(=O)NC(C)Cc2ccc(N(C)C)cc2)n(C)n1 (centres undefined)	11.6%
CCC1COCCN1C(=O)NCc1nccn1Cc1ccccc1 (centres undefined)	-0.566%
COc1cccc(-c2ncc(CN3CC[C@H](CO)[C@@H](O)C3)s2)c1	-0.478%
O=C(OCC1CCCN1)c1cccc(NC(=O)c2ccco2)c1 (centres undefined)	-4.3%
Cc1cc(=O)n(CCNC(=O)c2ccccc2Cl)cn1	-4.73%
CC(=O)N[C@H]1CCO[C@@H](c2cccc(NC(=O)c3cccc(F)c3)c2)C1	6.73%
Cc1nc(NC(=O)NCCCN2CCC(C(N)=O)CC2)sc1C	6.51%
O=C(c1cncc(NCC2COc3ccccc3C2)n1)N1CCCCC1 (centres undefined)	16.5%
Cc1cccc(COc2ccc(C(C)NC(=O)CNC(N)=O)cc2)c1 (centres undefined)	1.42%
COCCCC1(CO)CCCN(C(=O)c2cnc3c(c2)CCCC3)C1 (centres undefined)	-2.32%
Cc1noc(C)c1CC(=O)N1CCCC(n2ccnc2C)C1 (centres undefined)	-4.43%
